Calls of active or inactive are those of the source. Unless noted, how the calls were made is not given here.
What was measured:
[1] = compounds binding Alexa647 anti-His antibody – biochemical, small-molecule microarray, 635 nm fluorescence, artefact control for SMM control protein annotation, primary screen (AID 1128); conditions: higher = more signal;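 further: score merges feature fluorescence with signal-to-noise for each printed compound spot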
[2] = system: Human papillomavirus type 1a E7 protein (residues 1-88); assay: HPV1a E7 small-molecule binders, primary screen, biochemical, small-molecule microarray, residues 1-88, 635 nm (AID 1129); conditions: small-molecule microarray binding, fluorescence 635 nm; higher = more signal
[3] = target: Focal adhesion kinase 1 (Homo sapiens) (UniProt Q05397); assay: PTK2 protein binding on printed compound slides – biochemical, small-molecule microarray, 635/667 nm fluorescence, BSA, DTT, primary screen (AID 1130); conditions: 635 nm fluorescence, higher = more signal;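 further: composite of spot emission at 667 nm and signal to noise over triplicate slides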
Chain of Focal adhesion kinase 1 (Homo sapiens) (Q05397 whole entry, looked up): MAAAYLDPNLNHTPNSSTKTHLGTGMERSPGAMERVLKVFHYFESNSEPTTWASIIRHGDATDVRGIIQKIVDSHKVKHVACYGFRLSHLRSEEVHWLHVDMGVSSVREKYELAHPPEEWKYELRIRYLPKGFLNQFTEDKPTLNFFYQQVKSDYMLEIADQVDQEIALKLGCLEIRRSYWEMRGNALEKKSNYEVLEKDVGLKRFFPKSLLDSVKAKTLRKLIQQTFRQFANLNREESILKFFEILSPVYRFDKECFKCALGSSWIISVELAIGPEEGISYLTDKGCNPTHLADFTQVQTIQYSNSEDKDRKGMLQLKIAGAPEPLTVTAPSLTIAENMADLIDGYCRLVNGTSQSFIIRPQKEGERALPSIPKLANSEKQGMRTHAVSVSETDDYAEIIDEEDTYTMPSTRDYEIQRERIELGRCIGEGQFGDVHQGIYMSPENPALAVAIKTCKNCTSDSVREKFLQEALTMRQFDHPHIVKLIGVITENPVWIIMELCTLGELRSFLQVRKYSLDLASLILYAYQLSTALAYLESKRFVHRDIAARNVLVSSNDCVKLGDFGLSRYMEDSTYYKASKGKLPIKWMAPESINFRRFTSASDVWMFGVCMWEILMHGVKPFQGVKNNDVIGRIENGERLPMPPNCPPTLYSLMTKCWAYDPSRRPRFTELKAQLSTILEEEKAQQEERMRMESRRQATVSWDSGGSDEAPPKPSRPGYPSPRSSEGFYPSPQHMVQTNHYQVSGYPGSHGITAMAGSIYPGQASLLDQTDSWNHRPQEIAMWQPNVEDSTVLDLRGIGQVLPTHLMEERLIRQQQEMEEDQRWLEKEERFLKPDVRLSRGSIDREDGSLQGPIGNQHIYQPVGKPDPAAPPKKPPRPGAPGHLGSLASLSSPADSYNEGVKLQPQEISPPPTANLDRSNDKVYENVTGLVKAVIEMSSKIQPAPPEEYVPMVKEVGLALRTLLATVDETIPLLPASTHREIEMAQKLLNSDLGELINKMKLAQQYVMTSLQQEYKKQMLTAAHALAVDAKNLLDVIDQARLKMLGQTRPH

[4] = system: Fibrinogen (Alexa647-labelled); assay: Alexa647-fibrinogen binding to printed small molecules – biochemical, small-molecule microarray, 635/667 nm fluorescence, artefact control for SMM control-protein annotation, profiling panel (AID 1131); conditions: fibrinogen-A647 binding fluorescence, higher = more signal;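 further: z-score merges 667 nm fluorescence with per-spot signal-to-noise over triplicate slides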
[5] = target: Follistatin (Homo sapiens) (UniProt P19883); assay: FST protein binding to printed compounds – biochemical, small-molecule microarray, 635/667 nm fluorescence, primary screen (AID 1132); conditions: 635 nm fluorescence, higher = more signal
Chain of Follistatin (Homo sapiens) (P19883 whole entry, looked up): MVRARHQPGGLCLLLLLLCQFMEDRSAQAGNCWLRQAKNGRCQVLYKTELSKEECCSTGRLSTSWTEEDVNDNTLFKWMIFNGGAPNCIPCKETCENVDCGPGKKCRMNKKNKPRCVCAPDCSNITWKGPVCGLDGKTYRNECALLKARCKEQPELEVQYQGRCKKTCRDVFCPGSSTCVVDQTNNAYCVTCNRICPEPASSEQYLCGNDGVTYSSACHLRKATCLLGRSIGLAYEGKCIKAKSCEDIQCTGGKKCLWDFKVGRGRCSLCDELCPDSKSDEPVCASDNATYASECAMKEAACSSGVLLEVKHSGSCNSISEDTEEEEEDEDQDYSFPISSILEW

[6] = target: Fibroblast growth factor 2 (Homo sapiens) (UniProt P09038); assay: basic fibroblast growth factor binding to printed compounds – biochemical, small-molecule microarray, 635/667 nm fluorescence, primary screen (AID 1133); conditions: FGF2, fluorescence 635/667, higher = more signal
Chain of Fibroblast growth factor 2 (Homo sapiens) (P09038 whole entry, looked up): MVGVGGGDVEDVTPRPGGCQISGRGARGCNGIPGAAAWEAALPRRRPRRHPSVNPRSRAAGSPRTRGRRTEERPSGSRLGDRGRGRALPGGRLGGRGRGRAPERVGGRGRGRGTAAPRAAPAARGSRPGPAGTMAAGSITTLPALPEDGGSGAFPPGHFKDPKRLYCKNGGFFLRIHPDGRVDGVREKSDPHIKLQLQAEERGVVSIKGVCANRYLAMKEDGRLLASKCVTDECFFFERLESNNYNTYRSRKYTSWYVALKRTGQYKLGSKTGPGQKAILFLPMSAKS

[7] = JC-1 mitochondrial potential readout, lung cancer cells – cell-based, A549, JC-1 fluorescence, basal, 24 h, 100 nL, profiling panel (AID 1138); conditions: higher = more signal;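 further: A549 lung adenocarcinoma cells under basal conditions with no added stimulus; test concentration not given here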
Lefty1 = Lefty1 protein binding to printed compounds – biochemical, small-molecule microarray, 635/667 nm fluorescence, primary screen (AID 1139); conditions: fluorescence 635/667, higher = more signal
[8] = system: wheat germ agglutinin (Triticum aestivum), Alexa647-labelled; assay: Alexa647-WGA lectin binding to printed small molecules – biochemical, small-molecule microarray, 635/667 nm fluorescence, artefact control for SMM control-protein annotation, profiling panel (AID 1140); conditions: WGA-A647 binding, 635 nm fluorescence, higher = more signal;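 further: score merges 667 nm feature emission with signal to noise over triplicate slides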
[9] = target: Luciferin 4-monooxygenase (Photinus pyralis) (UniProt P08659); assay: inhibition of purified Photinus pyralis luciferase – biochemical, luminescence, purified enzyme, 2006 set, primary screen (AID 1141); conditions: purified firefly luciferase, SteadyGlo luminescence, 30 min; higher = more signal, called active from +8 up or from −8 down;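 further: cell-free assay with purified firefly luciferase at 100 ng per well in PBS; test concentration not given here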
Chain of Luciferin 4-monooxygenase (Photinus pyralis) (P08659 whole entry, looked up): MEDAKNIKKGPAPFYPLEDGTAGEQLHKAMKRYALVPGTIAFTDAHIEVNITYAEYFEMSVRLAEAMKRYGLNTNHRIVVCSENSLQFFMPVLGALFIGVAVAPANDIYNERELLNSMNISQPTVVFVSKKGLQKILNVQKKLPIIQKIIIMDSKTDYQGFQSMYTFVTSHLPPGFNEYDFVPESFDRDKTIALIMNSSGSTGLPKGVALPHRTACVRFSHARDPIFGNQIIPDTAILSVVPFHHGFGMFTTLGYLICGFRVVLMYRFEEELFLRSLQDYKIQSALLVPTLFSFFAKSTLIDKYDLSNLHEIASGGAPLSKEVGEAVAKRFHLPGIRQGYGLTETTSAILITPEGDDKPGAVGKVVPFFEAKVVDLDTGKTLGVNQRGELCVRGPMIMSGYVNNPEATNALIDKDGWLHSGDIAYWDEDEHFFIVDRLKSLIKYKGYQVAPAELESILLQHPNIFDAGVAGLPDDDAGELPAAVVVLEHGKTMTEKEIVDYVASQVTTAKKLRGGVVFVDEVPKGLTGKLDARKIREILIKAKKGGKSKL

[10] = system: Wnt5a (protein binding on small-molecule microarray); assay: small molecules binding Wnt5a protein – biophysical, small-molecule microarray, 635/667 nm fluorescence, primary screen (AID 1142); conditions: 635 nm fluorescence, higher = more signal;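 further: fluorescence read at 667 nm with signal to noise per printed feature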
[11] = ATP-based viability of Huh7 replicon cells – cell-based, CellTiter-Glo luminescence, basal, 48 h, cytotoxicity control for HCV replication inhibitor project, primary screen (AID 1143); conditions: higher = more signal, called active from +8 up or from −8 down;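 further: Huh7 hepatoma cells carrying a hepatitis C replication reporter with no stimulus; test concentration not given here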
[12] = Pseudomonas biofilm growth suppression – PAO1 strain, BacTiter-Glo luminescence, LB-PBS, primary screen (AID 1144); conditions: P. aeruginosa PAO1 biofilm, 12 h, higher = more signal
[13] = basal CRE-LacZ reporter activity in PC12 – cell-based, unstimulated, primary screen (AID 1145); conditions: no forskolin, luminescence, 4.5 h, higher = more signal, called active from +8 up or from −8 down
[14] = forskolin-driven CRE-LacZ activity in PC12 – cell-based, CRE-LacZ reporter, forskolin-stimulated, primary screen (AID 1146); conditions: luminescence, 4.5 h, higher = more signal, called active from +8 up or from −8 down;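 further: PC12 cells with 6xCRE LacZ reporter stimulated by forskolin 10 µM; beta-galactosidase reporter signal reflecting CREB driven transcription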
[15] = target: Streptavidin (Streptomyces avidinii) (UniProt P22629); assay: compounds binding control protein streptavidin – biophysical, small-molecule microarray, 635/667 nm fluorescence, artefact control for SMM compound annotation, primary screen (AID 1147); conditions: higher = more signal;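 further: signal reflects streptavidin binding to arrayed compounds as a control protein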
Chain of Streptavidin (Streptomyces avidinii) (P22629 whole entry, looked up): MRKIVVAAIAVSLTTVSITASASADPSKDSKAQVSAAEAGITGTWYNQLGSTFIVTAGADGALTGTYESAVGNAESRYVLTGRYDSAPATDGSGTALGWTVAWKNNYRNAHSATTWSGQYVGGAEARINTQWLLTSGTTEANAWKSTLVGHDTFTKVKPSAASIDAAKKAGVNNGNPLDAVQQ

[16] = probe aInhba binding on compound microarray – biochemical, small-molecule microarray, 635/667 nm fluorescence, primary screen (AID 1148); conditions: higher = more signal;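 further: score merges 667nm spot fluorescence with signal-to-noise for antibody binding to printed compounds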
Torsin-1A (Homo sapiens) [17] = target: Torsin-1A (Homo sapiens) (UniProt O14656); assay: TOR1A wild-type binding on microarray – cell lysate, small-molecule microarray, lysate, 635/667 nm, primary screen (AID 1149); conditions: COS7 hTOR1A-WT lysate, 635 nm fluorescence, higher = more signal
Chain of Torsin-1A (Homo sapiens) (O14656 whole entry, looked up): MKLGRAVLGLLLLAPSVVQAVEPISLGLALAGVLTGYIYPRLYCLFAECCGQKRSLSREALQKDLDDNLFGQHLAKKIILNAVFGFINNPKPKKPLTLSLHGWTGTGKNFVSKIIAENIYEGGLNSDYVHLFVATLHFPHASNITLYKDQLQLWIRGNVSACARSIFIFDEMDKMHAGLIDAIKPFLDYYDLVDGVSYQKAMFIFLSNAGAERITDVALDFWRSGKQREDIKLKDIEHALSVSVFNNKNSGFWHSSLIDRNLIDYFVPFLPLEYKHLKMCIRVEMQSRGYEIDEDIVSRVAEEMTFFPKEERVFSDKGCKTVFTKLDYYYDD

Torsin-1A (Homo sapiens) [18] = target: Torsin-1A (Homo sapiens) (UniProt O14656); assay: torsin A mutant lysate binding on microarrays – cell lysate, small-molecule microarray, COS7 lysate, 635/667 nm fluorescence, primary screen (AID 1150); conditions: COS7 hTOR1A mutant lysate, 635 nm fluorescence, higher = more signal;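 further: score pools 667 nm emission and signal to noise measuring lysate protein binding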
[19] = system: Sonic hedgehog protein (Shh); assay: Sonic hedgehog microarray binding compounds – biochemical, small-molecule microarray, 635/667 nm fluorescence, primary screen (AID 1151); conditions: 635 nm fluorescence, higher = more signal;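 further: Shh protein binding to compounds spotted on small-molecule microarray slides; score combines spot fluorescence intensity with signal-to-noise across triplicate slides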

| SMILES | composite z-score [1] | composite z-score [2] | composite z-score [3] | composite z-score [4] | composite z-score [5] | composite z-score [6] | z-score [7] | composite z-score (Lefty1) | composite z-score [8] | z-score [9] | composite z-score [10] | z-score [11] | z-score [12] | z-score [13] | z-score [14] | composite z-score [15] | composite z-score [16] | composite z-score (Torsin-1A (Homo sapiens) [17]) | composite z-score (Torsin-1A (Homo sapiens) [18]) | composite z-score [19] |
| --- | --- | --- | --- | --- | --- | --- | --- | --- | --- | --- | --- | --- | --- | --- | --- | --- | --- | --- | --- | --- |
| Cc1cc2c(nc1C)CCCCN2CC(O)CN1CCCc2nc(-c3ccc(Br)cc3)ccc21 (stereo not given) | 0.819 | 0.582 | 0.171 | -0.564 | 1.06 | 0.709 | 1.59 | 0.998 | 0.765 | -0.802 (inactive) | 0.0684 | 0.304 (inactive) | -0.708 (inactive) | 0.744 (inactive) | 0.597 (inactive) | 0.639 | 0.0541 | 0.0636 | 0.154 | 1.1 |
| CC(C)=CCCC(C)=CCON=C1C[C@@H](O)[C@@H](O)[C@@H]2[C@@H]3C(=O)N([C@@H](C)c4ccccc4)C(=O)[C@@H]3CC[C@@H]12 | 0.509 | 0.499 | 0.276 | 0.297 | 0.462 | 0.58 | -0.569 | 0.6 | 0.0833 | 0.391 (inactive) | 0.143 | -1.19 (inactive) | 0.491 (inactive) | -0.834 (inactive) | -0.541 (inactive) | 0.242 | -0.121 | 0.337 | 1.09 | 0.672 |
| C#CCCCON=C1C[C@@H](O)[C@@H](O)[C@@H]2[C@@H]3C(=O)N(C[C@@H]4CCCO4)C(=O)[C@@H]3CC[C@H]12 | 0.185 | 0.508 | 0.235 | 0.509 | 0.669 | 0.103 | -0.544 | 0.388 | 0.0691 | 0.451 (inactive) | -0.0106 | 0.119 (inactive) | 0.428 (inactive) | -0.564 (inactive) | 0.593 (inactive) | 0.66 | -0.128 | 0.372 | 0.406 | 0.554 |
| CO[C@@H]1COC(=O)[C@H](CCSC)NC(=O)CC=C[C@@H](C)COC(=O)[C@@H]2CCCN2C(=O)CC=C[C@H]1C | 0.0289 | 0.258 | -0.702 | -1.13 | 0.779 | 0.889 | 0.215 | 1.15 | -1.37 | -0.0167 (inactive) | 0.186 | -0.501 (inactive) | 0.277 (inactive) | 0.0652 (inactive) | -1.38 (inactive) | -0.234 | -0.024 | 1.24 | 0.785 | 0.876 |
| CON=C(C)CCN1CCCc2nc(C)c(C)cc21 | 1.15 | 0.476 | -0.0211 | 0.613 | 0.632 | 0.653 | 1.45 | 1.05 | 0.201 | 0.267 (inactive) | 0.377 | 0.258 (inactive) | 0.128 (inactive) | 0.345 (inactive) | -0.0543 (inactive) | 0.286 | -0.0645 | -0.209 | 0.23 | 1.07 |
